In PubChem BioAssay one finds growth inhibition, inhibition and outcome data, which are given here for 20 compounds.

Molecules are shown by their SMILES. A number with no mark means an inactive call. For some of these results: Potency and affinity values are given separately. Activity calls are given as the source filed them. Unless noted, no rule for the calls is given here.

Assay [1] in a line: antimalarial activity against Dd2 strain (AID 2302;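 active = growth inhibition above 50% at the single 2 µM test dose, taken to imply half-maximal potency below 2 µM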;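 also: 0% = DMSO untreated growth and 100% = chloroquine plus artemisinin killed control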). Conditions: P. falciparum Dd2 in RBCs, LDH growth readout, 72 h; at 2 µM; hits give high values.
Assay [2] is described as follows: HepG2 cytotoxicity, primary screen, cytotoxicity control for P. falciparum antimalarial project, cell-based, ATP luminescence (AID 2303;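 active = inhibition above 50%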;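 also: 0% = DMSO wells and 100% = digitonin-killed cells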). The conditions noted are these: HepG2 viability, 24-48 h, at 10 µM, hits give high values.
The target in assay [3] is L-lactate dehydrogenase (Plasmodium falciparum (isolate CDC / Honduras)) (UniProt Q27743). Kind of assay: PfLDH activity inhibition – cell lysate, 3D7 strain, counter-screen for P. falciparum growth inhibition project (AID 2304).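 Also: 0% = vehicle and 100% = reference inhibitor.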 The conditions noted are these: P. falciparum 3D7 crude extract, LDH APAD/NBT absorbance; at 2 µM; hits give high values.
Assay [4] can be described thus: inhibition of 3D7 malaria parasite growth – strain 3D7 (AID 2306).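 Also: 0% = DMSO wells and 100% = chloroquine plus artemisinin control wells.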 The conditions noted are these: P. falciparum 3D7 erythrocytic growth, LDH absorbance, 72 h; at 2 µM; hits give high values.
The target of assay [5] is Calcium-dependent protein kinase 1 (Plasmodium falciparum (isolate 3D7)) (UniProt P62344). Kind of assay: PfCDPK1 kinase inhibitors, biochemical, TCAMS library (AID 1159585; cut-off not given, nearly all actives have IC50 up to about 0.98 µM;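 also: inhibitors leave more ATP so luminescence rises with inhibition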). Conditions: recombinant PfCDPK1, Kinase-Glo ATP depletion luminescence. A general note: Kinase-Glo measures the ATP left after a reaction by luminescence.
In assay [6] the target is Plasmodium falciparum protein kinase 6 (PK6, PF3D7_1337100) (UniProt Q8IDW1). Kind of assay: PfPK6 kinase inhibitors, biochemical, TCAMS library (AID 1159586). The conditions noted are these: recombinant PfPK6, Kinase-Glo ATP depletion luminescence.
Assay [7] concerns the target Protein kinase 7 (PK7), Plasmodium falciparum 3D7 (PF3D7_0213400) (UniProt Q7YTF7). Kind of assay: inhibition of Plasmodium PK7 catalytic activity – biochemical, TCAMS antimalarial set, Kinase-Glo luminescence (AID 1159587). Conditions: recombinant PfPK7, Kinase-Glo ATP depletion luminescence.
Assay [8] has as its target Calcium-dependent protein kinase 4 (Plasmodium falciparum (isolate 3D7)) (UniProt Q8IBS5). Kind of assay: PfCDPK4 kinase inhibitors, biochemical, TCAMS library (AID 1159588; cut-off not given, nearly all actives have IC50 up to about 0.91 µM). Conditions: recombinant PfCDPK4, Kinase-Glo ATP depletion luminescence.

Chain of L-lactate dehydrogenase (Plasmodium falciparum (isolate CDC / Honduras)) (Q27743 whole entry, looked up): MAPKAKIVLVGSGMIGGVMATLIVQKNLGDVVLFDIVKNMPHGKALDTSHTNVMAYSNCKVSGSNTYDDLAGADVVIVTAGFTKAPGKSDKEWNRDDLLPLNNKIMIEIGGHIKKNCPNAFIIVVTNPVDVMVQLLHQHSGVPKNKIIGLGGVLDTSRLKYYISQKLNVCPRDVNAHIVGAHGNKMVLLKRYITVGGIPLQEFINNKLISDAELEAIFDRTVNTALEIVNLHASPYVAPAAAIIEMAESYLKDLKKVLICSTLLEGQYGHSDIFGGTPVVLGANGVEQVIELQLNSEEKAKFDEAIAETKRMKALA
Chain of Calcium-dependent protein kinase 4 (Plasmodium falciparum (isolate 3D7)) (Q8IBS5 whole entry, looked up): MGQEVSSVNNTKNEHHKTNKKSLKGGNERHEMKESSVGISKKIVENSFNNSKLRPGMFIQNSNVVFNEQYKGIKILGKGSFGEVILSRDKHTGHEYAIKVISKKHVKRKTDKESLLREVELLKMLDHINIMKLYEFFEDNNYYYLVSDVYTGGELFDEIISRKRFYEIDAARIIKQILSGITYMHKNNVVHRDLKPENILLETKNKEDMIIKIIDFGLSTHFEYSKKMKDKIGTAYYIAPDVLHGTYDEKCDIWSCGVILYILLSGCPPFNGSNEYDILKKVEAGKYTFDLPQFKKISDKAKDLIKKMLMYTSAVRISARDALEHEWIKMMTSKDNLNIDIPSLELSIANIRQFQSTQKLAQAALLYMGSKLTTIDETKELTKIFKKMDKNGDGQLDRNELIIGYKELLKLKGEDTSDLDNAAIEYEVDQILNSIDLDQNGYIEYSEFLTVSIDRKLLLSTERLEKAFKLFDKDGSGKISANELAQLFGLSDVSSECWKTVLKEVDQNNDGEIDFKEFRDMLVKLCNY
Chain of Plasmodium falciparum protein kinase 6 (PK6, PF3D7_1337100) (Q8IDW1 1-305): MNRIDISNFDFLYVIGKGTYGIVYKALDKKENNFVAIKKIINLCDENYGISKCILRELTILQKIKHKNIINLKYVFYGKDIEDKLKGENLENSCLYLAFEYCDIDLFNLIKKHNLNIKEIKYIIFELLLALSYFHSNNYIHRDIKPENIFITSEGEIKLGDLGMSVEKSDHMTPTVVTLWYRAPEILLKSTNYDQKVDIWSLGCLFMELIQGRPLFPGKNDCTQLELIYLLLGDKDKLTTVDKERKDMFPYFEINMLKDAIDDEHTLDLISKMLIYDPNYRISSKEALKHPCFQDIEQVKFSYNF
Chain of Protein kinase 7 (PK7), Plasmodium falciparum 3D7 (PF3D7_0213400) (Q7YTF7 1-343): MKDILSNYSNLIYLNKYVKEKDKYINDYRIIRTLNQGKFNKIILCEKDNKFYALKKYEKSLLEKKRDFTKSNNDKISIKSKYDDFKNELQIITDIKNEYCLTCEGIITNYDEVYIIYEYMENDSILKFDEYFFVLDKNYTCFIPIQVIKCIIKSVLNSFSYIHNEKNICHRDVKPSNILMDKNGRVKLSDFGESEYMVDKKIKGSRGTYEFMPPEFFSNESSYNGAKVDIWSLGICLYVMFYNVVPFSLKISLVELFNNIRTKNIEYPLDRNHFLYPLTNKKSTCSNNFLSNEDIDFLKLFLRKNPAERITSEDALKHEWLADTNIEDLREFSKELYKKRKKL
Chain of Calcium-dependent protein kinase 1 (Plasmodium falciparum (isolate 3D7)) (P62344 whole entry, looked up): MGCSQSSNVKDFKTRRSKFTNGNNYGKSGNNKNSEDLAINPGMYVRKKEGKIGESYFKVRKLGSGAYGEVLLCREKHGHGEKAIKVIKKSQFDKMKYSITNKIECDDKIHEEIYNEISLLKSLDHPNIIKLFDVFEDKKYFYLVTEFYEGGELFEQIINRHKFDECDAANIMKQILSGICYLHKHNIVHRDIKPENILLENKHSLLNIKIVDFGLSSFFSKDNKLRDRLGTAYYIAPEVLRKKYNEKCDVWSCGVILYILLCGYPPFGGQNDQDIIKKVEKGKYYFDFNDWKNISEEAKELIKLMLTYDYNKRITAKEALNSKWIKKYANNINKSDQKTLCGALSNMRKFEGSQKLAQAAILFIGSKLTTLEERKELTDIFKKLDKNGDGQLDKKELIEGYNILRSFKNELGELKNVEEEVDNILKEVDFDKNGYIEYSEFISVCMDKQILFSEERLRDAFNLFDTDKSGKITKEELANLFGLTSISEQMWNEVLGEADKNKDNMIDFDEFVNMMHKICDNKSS

Usually inhibition stands for the change of the read-out against control, counted positive when it falls. For `CCCC(C)Nc1nc(C)cc(N[C@@H](CC(C)C)C(=O)Nc2ccc(OC)cc2)n1` (stereo not given in full), the growth inhibition in assay [1] is 68% (active); in assay [4], 98% (active). In addition, the figures for the inhibition in assay [2] and in assay [3] were 18% and -1%, respectively. For the same compound, the outcome in assay [5], in assay [6], in assay [7] and in assay [8] was inactive.

For `Oc1ccc(CCNc2nc(NCCOc3ccccc3-c3ccccc3)nc(N3CCNCC3)n2)cc1`, the growth inhibition is 17% in assay [1] and 93% (active) in assay [4]. Also, the inhibition in assay [2] is 22%; in assay [3], -1%. Further, the outcome in assay [5], in assay [6], in assay [7] and in assay [8] was inactive.

For `Cc1cnccc1/C=C/c1cccc(OCCCN2CCc3ccc(S(C)(=O)=O)cc3CC2)c1`, the growth inhibition in assay [1] was 72% (active); in assay [4], 92% (active). The inhibition in assay [2] and in assay [3] was 1% in each case. The result in assay [5], in assay [6], in assay [7] and in assay [8] was inactive.

In the case of `O=C(Cn1c(CCc2cccc(F)c2F)nc(=O)c2ccccc21)N(Cc1ccc(-c2ccc(C(F)(F)F)cc2)cc1)C1CCN(C2=NCCS2)CC1`, the growth inhibition was 85% (active) in assay [1] and 81% (active) in assay [4]. Also, the inhibition was 62% (active) in assay [2] and 3% in assay [3]. Also, the result in assay [5], in assay [6], in assay [7] and in assay [8] was inactive.

`CCc1ccc(OCCCON2C(N)=NC(N)=NC2(C)C)cc1`: the growth inhibition in assay [1] and in assay [4] was 95% (active) each time. For the same compound, the figures for the inhibition in assay [2] and in assay [3] were 64% (active) and -8%, respectively. In addition, the result in assay [5], in assay [6], in assay [7] and in assay [8] was inactive.

With `CN(C)Cc1ccc(-c2cccc(NC(=O)c3ccc(Cl)cc3)c2)cc1`, the growth inhibition is 13% in assay [1] and 94% (active) in assay [4]. Moreover, the inhibition in assay [2] is 24%; in assay [3], 3%. Moreover, the result in assay [5], in assay [6], in assay [7] and in assay [8] was inactive.

As for `CC(C)(C)OC(=O)c1c(NC(=O)/C=C/c2ccc(O)c(O)c2)sc2c1CCCC2`, the growth inhibition was 77% (active) in assay [1] and 97% (active) in assay [4]. The inhibition in assay [2] was 4%; in assay [3], 2%. Moreover, the result in assay [5], in assay [6], in assay [7] and in assay [8] was inactive.

Turning to `COc1ccc(Nc2nc(N3CCCC3)c3ccccc3n2)cc1`, the growth inhibition in assay [1] is 98% (active); in assay [4] it was 102% (active). The inhibition in assay [2] is 40%; in assay [3] it was 2%. Moreover, the outcome in assay [5], in assay [6], in assay [7] and in assay [8] was inactive.

As for `CC(c1cccc(S(=O)(=O)NCc2cccc(C(F)(F)F)c2)c1)N1CCC(N2CCCCC2)CC1` (stereo not given), the growth inhibition in assay [1] was 35%; in assay [4] it was 99% (active). Moreover, the figures for the inhibition in assay [2] and in assay [3] were 37% and 2%, respectively. Further, the result in assay [5], in assay [6], in assay [7] and in assay [8] was inactive.

As to `COc1ccc(C(=O)O)cc1OCc1ccccc1`, the growth inhibition in assay [1] was -3%; in assay [4], 99% (active). The inhibition in assay [2] was -3%; in assay [3], 3%. The result in assay [5], in assay [6], in assay [7] and in assay [8] was inactive.

As to `C=CCn1c(SCC(=O)Nc2cc(Cl)ccc2Cl)nc2sc(C)cc2c1=O`, the figures for the growth inhibition in assay [1] and in assay [4] were 96% (active) and 97% (active), respectively. Moreover, the inhibition in assay [2] is 8%; in assay [3], 0%. For the same compound, the outcome in assay [5], in assay [6], in assay [7] and in assay [8] was inactive.

In the case of `O=[N+]([O-])c1ccc(/C=N/Nc2cc(-c3ccccc3)nc3ccccc23)o1`, the figures for the growth inhibition in assay [1] and in assay [4] were 49% and 93% (active), respectively. For the same compound, the figures for the inhibition in assay [2] and in assay [3] were 48% and -5%, respectively. Further, the outcome in assay [5], in assay [6], in assay [7] and in assay [8] was inactive.

Take `CN1CCN(CC(=O)Nc2ccc(-c3ccc(-c4nc5ccccc5[nH]4)cc3)cc2)CC1`: the growth inhibition in assay [1] was 80% (active); in assay [4], 98% (active). Moreover, the values for the inhibition in assay [2] and in assay [3] were 18% and -1%, respectively. The result in assay [5], in assay [6], in assay [7] and in assay [8] was inactive.

Take `CCCC(C)c1ccc(N2C(N)=NC(N)=NC2(C)C)cc1` (stereo not given): the growth inhibition in assay [1] was 7%; in assay [4], 90% (active). For the same compound, the inhibition in assay [2] is 51% (active); in assay [3] it was 2%. Also, the outcome in assay [5], in assay [6], in assay [7] and in assay [8] was inactive.

In the case of `Cc1ccc2nc(-c3ccccc3)cc(NN=Cc3cccnc3)c2c1`, the growth inhibition in assay [1] is 39%; in assay [4], 99% (active). Moreover, the inhibition in assay [2] was 12%; in assay [3], 1%. Besides, the result in assay [5], in assay [6], in assay [7] and in assay [8] was inactive.

Take `NCc1cccc(-c2cccc(CNC3CCN(Cc4ccccc4)CC3)c2)c1`: the growth inhibition in assay [1] is 45%; in assay [4] it was 100% (active). Moreover, the results for the inhibition in assay [2] and in assay [3] were 9% and 2%, respectively. Further, the result in assay [5], in assay [6], in assay [7] and in assay [8] was inactive.

As for `Cc1cccc2[nH]c(-c3ccc(-c4cccc(CN5CCN(c6ccncc6)CC5)c4)s3)nc12`, the growth inhibition in assay [1] is 99% (active); in assay [4] it was 101% (active). For the same compound, the inhibition in assay [2] is 48%; in assay [3], 6%. Further, the outcome in assay [5], in assay [6], in assay [7] and in assay [8] was inactive.

For the compound `CC(C)C[C@H](NC(=O)c1ccc(OCCN2CCOCC2)cc1)C(=O)N[C@H](/C=N/N1CCN(C)C1=O)CCc1ccccc1`, the growth inhibition in assay [1] is 65% (active); in assay [4] it was 90% (active). The inhibition in assay [2] and in assay [3] was 3% in each case. Also, the result in assay [5], in assay [6], in assay [7] and in assay [8] was inactive.

Consider `CCCCN(C)CC#Cc1ccc2[nH]c(C)c(Cl)c(=O)c2c1`, for which the growth inhibition in assay [1] was 97% (active); in assay [4], 98% (active). For the same compound, the values for the inhibition in assay [2] and in assay [3] were -2% and -6%, respectively. For the same compound, the result in assay [5], in assay [6], in assay [7] and in assay [8] was inactive.

As for `C=C(NC(=O)c1cc(C)cc(C)c1)C(=O)OC`, the growth inhibition in assay [1] is -2%; in assay [4], 95% (active). In addition, the inhibition in assay [2] was 21%; in assay [3], -3%. Also, the result in assay [5], in assay [6], in assay [7] and in assay [8] was inactive.
